Screening results from PubChem.
ALR H2O2 inh = blocks human ALR sulfhydryl oxidase activity. purified ALR, DTT oxidation, H2O2 HRP-luminol luminescence. inhibition, % (concentration not given with the values). actives 3.8% (n = 290,000). P55789. AID 485317;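 active = mean replicate inhibition above about 79%, with every replicate also reaching it, limit read from the data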
Target sequence (P55789 whole entry, looked up): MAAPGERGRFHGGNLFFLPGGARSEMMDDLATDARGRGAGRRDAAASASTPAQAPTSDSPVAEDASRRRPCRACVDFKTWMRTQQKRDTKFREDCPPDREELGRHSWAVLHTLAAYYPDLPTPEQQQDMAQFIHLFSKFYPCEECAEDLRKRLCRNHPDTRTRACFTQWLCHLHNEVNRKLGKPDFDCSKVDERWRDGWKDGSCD
Exocytosis inh = lytic granule exocytosis inhibition; TALL-104 LAMP-1 surface exposure, flow cytometry; cells stimulated with thapsigargin and PMA; inhibition, % at 10 µM; actives 0.66% (n = 360,000); AID 651702;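 active = inhibition above about 55%, limit read from the data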
MIN6 prolif = inducers of beta-cell replication in MIN6 cells. MIN6 cells proliferation, ATPlite luminescence, 48 h; cells starved in 0.2% serum; 100% = growth in 10% serum. proliferation, % at 10 µM. actives 0.29% (n = 330,000);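 active = compounds whose signal lies at least 3.5 SD above the mean of all wells on their plate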;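 note: 0% = DMSO-treated cells in low-serum medium and 100% = 10% serum control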
SMARCA2 act = SMARCA2 function activation, primary screen | MG213 cells, MMTV-luciferase reporter, dexamethasone, overnight | activation, % at 9.1 µM | actives 1% (n = 370,000); in the data active = activation above about 7.8%;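 note: 0% = vehicle wells and 100% = reference activator wells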
PfM18AAP inh = blocks P. falciparum M18 aspartyl aminopeptidase. inhibition, % at 7.35 µM. recombinant PfM18AAP, H-Glu-NHMec fluorogenic cleavage. actives 1.2% (n = 290,000). AID 1822;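 active = inhibition above the campaign mean inhibition over all tested compounds plus 3 SD, cut at about 28% in these data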;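 note: 0% = plate median of test compound wells and 100% = 2 mM ZnCl2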
JMJD2C inh = blocks human GASC-1 demethylase activity; GST-JMJD2C(1-420) H3K9me3 demethylation, DELFIA europium; inhibition, % at 2.35 µM; actives 0.069% (n = 330,000);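 active = more than half of a compound's replicate wells show inhibition beyond 50%, single wells judged on their own value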;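 note: signal counts dimethyl H3K9 product captured on neutravidin plate; 0% = median of DMSO wells and 100% = 0.3 times that DMSO median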
* = called active by the depositor; . = no result shown. Compounds with a hit are over-represented: about 5.4% of the library has one in this group of screens.

SMILES	ALR H2O2 inh	Exocytosis inh	MIN6 prolif	SMARCA2 act	PfM18AAP inh	JMJD2C inh
CC(=O)Nc1ccc(NC(=O)CSc2ncc(C(=O)Nc3ccc(Cl)cc3)c(=O)n2C)cc1	99*	9	2	.	.	-7
COC(=O)/C=C/c1ccc(-n2cncn2)cc1	-7	4	1	7.8*	-5	-1
COC(=O)CCC(=O)NC(=S)Nc1sc(C)c(C)c1C(N)=O	-2	8	-2	1	14	1
CCOc1ccc2nc(NC(=O)CS(=O)(=O)c3ccc(C)cc3)sc2c1	81*	-1	-5	2	6	30
COC1=C/C(=C/c2c(N)n3c(nc2=O)sc2cc(S(C)(=O)=O)ccc23)C=CC1=O	99*	2	-2	-1	7	6
COc1cc(/C=N/n2c(-c3ccc4c(c3)NC(=O)CO4)csc2=Nc2cccc(C)c2)ccc1O	.	0	0	-4	13	10
Cc1ccccc1/C=N/n1c(COc2ccccc2)n[nH]c1=S	-49	30	0	0	13	2
CC1CN(S(=O)(=O)c2ccc(C(=O)Nc3nnc(-c4ccco4)o3)cc2)CC(C)O1 (configuration not stated)	87*	-1	-2	-4	8	1
CCc1cc(=O)[nH]c(SCC(=O)N2CCCC2)n1	0	1	5	-1	.	1
O=C(CCC(=O)Nc1ccccc1)N/N=C/c1ccco1	0	2	1	4	5	14
COc1cccc(-c2nnc(SCC(=O)Nc3cccc4ccccc34)n2Cc2ccco2)c1	.	.	.	-4	.	.
Cc1ccc(NC(NC(=O)c2cccs2)C(Cl)(Cl)Cl)cc1 (configuration not stated)	98*	1	-4	-1	-1	-1
Cc1ccc(NC(=O)C2CCCN2C(=O)OCc2ccccc2)c(O)c1 (configuration not stated)	86*	0	-2	-2	1	9
COc1ccccc1C(=O)CSc1nnc(-c2ccncc2)n1-c1ccc(Cl)cc1	.	.	.	-3	.	.
COC(=O)C1=C(C(=O)c2ccccc2)C(c2ccc(O)c(OC)c2)n2nnnc2N1 (configuration not stated)	8	-8	-1	3	18	6
COc1ccc2c(c1)C(=NO)c1cc(OC)ccc1-2	96*	-1	-3	4	-10	4
CSc1ccc(C=NNc2ccc(S(=O)(=O)Nc3ccccc3C(=O)O)cc2[N+](=O)[O-])cc1	7	2	-6	-4	.	103*
C=CCN=C1NC(c2ccccc2C(F)(F)F)C(C(=O)OC)=C(C)N1Cc1ccccc1C(F)(F)F (configuration not stated)	.	.	.	-1	.	.
CC1CN(C(=O)C(C)Sc2nc3ccccc3s2)CC(C)O1 (configuration not stated)	99*	-1	1	3	-3	6
COc1cccc(C=Nc2ccc(N3CCOCC3)cc2)c1O	99*	14	-1	-2	-16	0
COC(=O)C1CN(Cc2ccc(C)cc2)CCS(=O)(=O)N1Cc1cn(Cc2ccc(C)cc2)nn1 (configuration not stated)	.	.	.	-6	.	.
CCOc1c(O)ccc(C2NC(=O)NC(C)=C2C(=O)OC)c1[N+](=O)[O-] (configuration not stated)	34	0	-3	0	-7	-11
Cc1cccc(N2C(=O)C(O)=C(C(=O)c3cccs3)C2c2ccc(C(C)C)cc2)n1 (configuration not stated)	98*	5	-2	3	-14	0
O=C(NCc1ccccn1)C(=O)NCC(c1ccco1)N1CCN(c2ccc(F)cc2)CC1 (configuration not stated)	98*	-5	-2	-2	6	-1
O=C(CSc1nnc(C2CC2)n1-c1ccccc1)Nc1ccc(N2CCOCC2)cc1	98*	0	-2	-3	4	-8
SMILES	ALR H2O2 inh	Exocytosis inh	MIN6 prolif	SMARCA2 act	PfM18AAP inh	JMJD2C inh
O=C(C1CCCN1S(=O)(=O)c1cccc2cccnc12)N1CCN(c2ccccc2)CC1 (configuration not stated)	88*	6	2	-1	7	15
C/C=C/C(=O)N1CCc2cc(S(=O)(=O)N(C)Cc3ccco3)ccc21	.	.	.	-4	.	.
CN(C)c1ccc(NC(=O)C2CCCN(S(=O)(=O)c3ccccc3)C2)cc1 (configuration not stated)	100*	0	-2	1	8	1
C=C(C)Cn1c(-c2cccc([N+](=O)[O-])c2)n[nH]c1=S	62	-6	0	0	18	-6
CC(=O)Nc1ccc(SCc2csc(C)n2)cc1	99*	-10	5	0	7	-1
CC(C)c1cc(O)c(-c2ccccc2)c(=O)n1-c1ccc(Cl)cc1	-2	-4	-3	-5	-4	0
Cc1noc(C)c1C(=O)Nc1ccccc1N1CCCC1	94*	8	-2	0	.	-4
C=CCN1C(=O)[C@@H](CC(=O)N2CCCC2)[C@]2(C(=O)OCC)CCCCC/C=C/12	.	.	.	-4	.	.
COc1ccc(-c2nnn3c2Cn2c4ccccc4c(=O)n2[C@@H](C(C)C)C3)cc1	.	.	.	-4	.	.
COC(=O)[C@]12C[C@H](CC(=O)N3CCN(C(=O)c4ccco4)CC3)C(=O)N(Cc3cccc4ccccc34)C1=C[C@H](C(C)(C)C)O[C@@H]2C	.	.	.	-1	.	.
COc1ccc(N2CCN(S(=O)(=O)c3cccc4cccnc34)CC2)cc1	78*	-2	-2	1	3	-8
NC(=S)N/N=C/c1ccc(-c2ccccc2)o1	98*	91*	-4	0	7	-13
CCOC(=O)C1=NOC(C(=O)Nc2nccs2)(C(=O)C2CC2)C1 (configuration not stated)	.	.	.	-2	.	.
Cc1ccc(C(=O)NCCc2nnc3ccc(SCC(=O)N4CCCCC4)nn23)cc1	89*	-1	-2	-2	-2	5
Cc1c(Cl)cccc1NC(=O)CSC(N)=O	99*	7	-5	4	1	-13
COCc1cc(N2CCN(C(=O)OC(C)(C)C)C[C@@H]2C)ccc1N1CCN(Cc2ccccc2)[C@@H](C)C1	.	.	.	-7	.	.
C=CCn1cnc2c(c1=O)c1nc3ccccc3nc1n2/N=C/c1cc(OC)c(OC)c(OC)c1	-5	20	-4	-4	-9	-17
COc1cccc(N2CCN(C(=O)Nc3ccccc3Cl)CC2)c1	87*	-2	-1	3	1	7
COc1cc(Cc2nc3ccccc3n2C(C)c2nc3ccccc3[nH]2)cc(OC)c1 (configuration not stated)	.	10	.	0	.	.
COC(=O)C12C=C3CC(c4ccc(C)s4)=C3C(=O)N1Cc1[nH]c3ccccc3c1C2 (configuration not stated)	.	.	.	-3	.	.
COC(=O)NCC(c1cccnc1)N1CCN(c2ccccc2)CC1 (configuration not stated)	89*	4	2	-2	4	3
Cc1ccc2c(c1)N(C)/C(=C/c1cccc[n+]1C)S2	97*	-4	-5	-3	-8	-20
S=c1[nH]nc(-c2ccc(Cl)cc2)n1/N=C/C=C/c1ccco1	99*	-4	0	-3	16	-6
OCC1(CCOc2ccccc2)CCN(Cc2ccccc2OC(F)F)CC1	.	12	0	2	1	0
COc1ccc(OC)c(N(CC(=O)N2CCCCC2)S(=O)(=O)c2ccc(OC)c(OC)c2)c1	-10	2	0	-3	2	5
COc1ccc(SC[C@H](Cc2ccccc2)N2CC[C@@H](O)CCC2=O)cc1	1	2	-1	0	.	-6
CCCc1c(Cc2cccc(F)c2)ncn1CCc1ccccc1OC	.	.	.	-3	.	.
Cc1ccc2oc(C(=O)N(C)Cc3ccon3)c(C)c2c1	0	0	5	7	-3	-10
